Reference: PubChem BioAssay (NCI)
Compounds without any hit were thinned out: in the full panel of roughly 83,000, 20% have a hit.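 The test compound was applied at a single concentration to cells in 96-well plates for 48 hours, and percent growth was recorded.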 A number with no mark means an inactive call. The source made the active and inactive calls. How the source made its calls: active means growth percent below 10; inactive means the rest.

Tested on: RXF 393 renal
Experiment: NCI-60 one-dose screen, 48 h (100 = growth as untreated, 0 = no growth, -100 = all killed)
Settings: 10 µM unless noted

SMILES | growth
O=C1NN(c2ccccc2)C(c2ccc(Cl)cc2)N2CCC[C@H]12 (stereo partly drawn) | 108%
Nc1ccccc1NS(=O)(=O)c1ccc(Cl)cc1 | 115%
CCCCCCN1C(=O)CN=C1Nc1ccc2cc3ccc(NC4=NCC(=O)N4CCCCCC)cc3nc2c1 | 11.6%
Nc1n[nH]c2cccc(C#Cc3cccc(NC(=O)c4cc(N5CCOCC5)cc(C(F)(F)F)c4)c3)c12 | 38.7%
Cc1cnc(SCc2ccc(Cl)cc2Cl)nc1Nc1ccc(Cl)c(Cl)c1 | 97.4%

Tested on: SF-268 CNS
Experiment: as above
Settings: 10 µM unless noted

SMILES | growth
COc1ccc(/C=C/C(=O)/C=C(/C=C/c2ccc(OC)c(OC)c2)OB(F)F)cc1OC | 34.9%
COc1cc(/C=C/C(=O)/C=C/c2cc3ccc(Cl)cc3[nH]c2=O)ccc1O | 72.2%
CCCCn1c(=O)c(/C=C/C(=O)/C=C/c2cc3ccccc3n(CCCC)c2=O)cc2ccccc21 | 7.91% (active)
COc1ccc(-c2nc(C#N)c(NCC(c3ccco3)N3CCCC3)o2)cc1 (stereo not drawn) | 52.3%
N#C/C(=C/c1ccc(O)c([N+](=O)[O-])c1)c1nc(-c2ccc([N+](=O)[O-])cc2)cs1 | 50.5%
C=C1C(=O)O[C@H]2[C@H]1CC/C(COC(=O)CCCCC(=O)OC/C1=C/CC[C@@]3(C)O[C@H]3[C@H]3OC(=O)C(=C)[C@@H]3CC1)=C\CC[C@@]1(C)O[C@@H]21 | 82.2%
CCOC(=O)c1c(C(F)(F)F)n([O-])c2ccc(Cl)cc2[n+]1=O | -49.5% (active)
COc1ccc(-c2nc(C#N)c(NCC(c3ccc(Cl)cc3)N3CCCCC3)o2)cc1 (stereo not drawn) | 89.7%
O=CN1N=C(c2ccc(Cl)cc2)CC1c1cccc(Nc2ccnc3cc(C(F)(F)F)ccc23)c1 (stereo not drawn) | 58.9%
O=C(CCCCCCCCC(=O)Nc1cccc(C2=NCCN2)c1)Nc1cccc(C2=NCCN2)c1 | 103%
CCOC(=O)C1CCN(S(=O)(=O)/N=C2/NC(=O)NC2=C(Cl)Cl)CC1 | 11.2%
S=c1ssnc1-c1cc2ccccc2o1 | 78.8%
NS(=O)(=O)c1ccc(C2C3=C(CCCC3=O)OC3=C2C(=O)c2ccccc2C3=O)cc1 (stereo not drawn) | -42.6% (active)
C=C1C(=O)O[C@H]2[C@H]1CCC(/C=N/c1ncc(Br)cc1N)=C\CC[C@@]1(C)O[C@@H]21 | 52.5%
C#Cc1ccccc1NC(=O)c1sc2nc3c(cc2c1N)CCCCC3 | 104%
NS(=O)(=O)c1ccc(-n2nc(-c3ccccc3)ccc2=O)cc1 | 106%
COc1ccc(-c2nnc(N3CCN(C(=O)CN4CCN(c5ccc(OC)cc5)CC4)CC3)nc2-c2ccc(OC)cc2)cc1 | -32.4% (active)
N#Cc1ccc(Oc2ccc3ccc(=O)oc3c2)cc1 | 105%
CC1CCCN(CCCCCOc2ccc3oc4ccccc4c(=O)c3c2)C1 (stereo not drawn) | 72.5%

SMILES | growth
CS(=O)(=O)O[C@@H]1C(=O)N(c2cc3c4ccccc4ccc3c3ccccc23)[C@H]1c1ccc(F)cn1 | 43.4%
C=C1C(=O)O[C@H]2[C@H]1CC/C(C=Nc1c(N)cc(F)cc1Br)=C\CC[C@@]1(C)O[C@@H]21 | 83.1%
Cc1ccc(SC2c3ccc(C)cc3Oc3nc(N)c(C#N)c(N)c32)cc1 (stereo not drawn) | 82.8%
O=C(Nc1nccs1)c1noc2ccccc12 | 103%
C=C(C)[C@@H]1CC[C@]2(C(=O)OCCCC[P+](c3ccccc3)(c3ccccc3)c3ccccc3)CC[C@]3(C)[C@H](CC[C@@H]4[C@@]5(C)CC[C@H](OC(=O)C(Cl)Cl)C(C)(C)[C@@H]5CC[C@]43C)[C@@H]12 | -15.7% (active)
Cc1cc2ccccc2c[n+]1CC(=O)c1ccc(-c2ccccc2)cc1 | 73.4%
O=C1Nc2ccc(Cl)cc2/C1=N/c1nc(-c2ccc(F)cc2)cs1 | 46%
COc1cc(/C=N/Nc2nc(-c3ccc(F)cc3)c(C#N)c(N3CCOCC3)n2)ccc1O | 99.8%
C=C(C)[C@@H]1CC[C@]2(C(=O)N=C=S)CC[C@]3(C)[C@H](CC[C@@H]4[C@@]5(C)CCC(=O)C(C)(C)[C@@H]5CC[C@]43C)[C@@H]12 | 36.5%
CC1(C)[C@@H](O)CC[C@]2(C)[C@H]3CC[C@@H]4[C@H]5[C@H](c6cn(-c7ccccc7)nn6)CC[C@]5(CO)CC[C@@]4(C)[C@]3(C)CC[C@@H]12 | 76.7%
COc1cc(/C=C/C(=O)c2ccc(NC(=O)CSc3nnc(-c4cc(OC)c(OC)c(OC)c4)n3-c3ccccc3)cc2)cc(OC)c1OC | 34.3%
O=c1c2ccccc2n(CC(O)CN2CCCC2)c2c(Br)cccc12 (stereo not drawn) | 94.8%
COc1cc(-c2cn(-c3ccc(Cl)c(Cl)c3)c(=O)[nH]2)cc(OC)c1OC | 87.6%
COC(=O)c1ccc2c(c1)n(Cc1ccc3ccccc3c1)c[n+]2Cc1ccc2ccccc2c1 | 40.9%
O=C1NN(c2ccccc2)C(c2ccc(Cl)cc2)N2CCC[C@H]12 (stereo partly drawn) | 97.4%
Nc1ccccc1NS(=O)(=O)c1ccc(Cl)cc1 | 93.5%
CCCCCCN1C(=O)CN=C1Nc1ccc2cc3ccc(NC4=NCC(=O)N4CCCCCC)cc3nc2c1 | 47.5%
Nc1n[nH]c2cccc(C#Cc3cccc(NC(=O)c4cc(N5CCOCC5)cc(C(F)(F)F)c4)c3)c12 | 55.8%
Cc1cnc(SCc2ccc(Cl)cc2Cl)nc1Nc1ccc(Cl)c(Cl)c1 | 90.5%
